Source: PubChem BioAssay AID1259313 (Sanford-Burnham Center for Chemical Genomics, 2017)
Out of some 340,000 compounds screened, about 8,500 (2.5%) were called active. The full list was thinned out, with actives kept by preference. A number with no mark means an inactive call.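 The calls were made as follows: active = melting temperature shift of at least 10% of the positive control shift, at one fixed dose; inactive = the rest.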

System: Glutamate receptor ionotropic, NMDA 3A (GRIN3A) ligand-binding domain
Assay: binders of NR3A ligand-binding domain, primary screen, biophysical, differential scanning fluorimetry, uHTS (AID 1259313)
Details: NR3A LBD differential scanning fluorimetry, at 25 µM, hits give high values, 0% = protein alone, 100% = glycine-bound protein

Compound	Tm shift relative to glycine control
Cc1nc([N+](=O)[O-])c(NCCCO)n1Cc1ccccc1	-1.5%
CCn1c(CSc2nc(C)cc(C)n2)nnc1SCC(N)=O	1.48%
CCN(CC)C(=O)Oc1ccc(OC(=O)N(CC)CC)cc1	-0.08%
CCOc1ccc2nc(NC(=O)c3cc([N+](=O)[O-])ccc3N3CCOCC3)sc2c1	17% (active)
Cc1cc(=O)cc(C)[nH]1	13% (active)
O=C(Cn1cnc2c(OCc3ccccc3)ncnc21)NCc1nc2ccccc2[nH]1	-0.08%
O=C(Nc1ccc(N2CCN(C(=O)C3CC3)CC2)cc1)c1cccs1	0.36%
CSc1ncccc1C(=O)Nc1cccc(S(=O)(=O)N2CCOCC2)c1	2.41%
Cc1ccc(C(=O)OCC(=O)NC(=O)Cc2ccccc2)c(O)c1	0.78%
CS(=O)(=O)Nc1cccc(-c2cn3ccccc3n2)c1	-0.95%
Cc1ccc(Nc2c(O)nc[nH]c2=O)cc1C	-3.98%
CCCCc1cc(=O)oc2cc(C)cc(OCc3nn[nH]n3)c12	14.2% (active)
Cc1csc(NC(=O)c2ccc(-c3ccc(Cl)cc3Cl)o2)n1	-7.24%
CCCCOc1ccc(NC(=O)[C@@H]2CCCN2C(=O)C2CCN(S(=O)(=O)c3ccc(C)cc3)CC2)cc1	0%
COc1ccc(N(CC(=O)NC2CCCCCCC2)S(=O)(=O)c2c(C)nn(C)c2C)cc1	-1.2%
C/C(CC(=O)NC(C)c1ccccc1)=N\NC(N)=S (centres undefined)	-2.12%
COc1cccc(N(Cc2nnc3n2CCCCC3)C(=O)Nc2ccccc2F)c1	0.08%
CCc1ccc(CN(C)C(=O)C2CCC(=O)N(Cc3cccc(OC)c3)C2)nc1 (centres undefined)	1.62%
Cc1ccc(CNC(=O)CCS(=O)(=O)c2ccc3c(c2)CC(C)N3C(=O)C2CC2)o1 (centres undefined)	-0.09%
Cc1ccc(S(=O)(=O)c2nnn3c2nc(N2CCN(c4ccccn4)CC2)c2ccccc23)cc1	5.05%

Compound	Tm shift relative to glycine control
CC(C)NS(=O)(=O)c1ccc(NC(=O)c2cccnc2)cc1	0.24%
CCOc1ccc(NC(=O)CN(C)C(=O)COc2cccc(CC)c2)cc1OCC	3.14%
O=C(/C=C/NCc1ccc(F)cc1)c1ccccc1	0.09%
COc1cccc(/C=N/Nc2ncc(C(F)(F)F)cc2Cl)c1O	24.2% (active)
COC(=O)C1(O)CC(C(C)C)=NN1C(=O)c1ccc(Cl)cc1 (centres undefined)	-4.26%
C[C@@H](NC(=O)OC(C)(C)C)c1nnc(S(=O)(=O)Cc2ccccc2)o1	0%
Cc1cccc(N=C2NC(=O)/C(=C/c3cn(C)c4ccccc34)S2)c1	26.7% (active)
O=C(NC(=O)c1cc(OCC(F)(F)F)ccc1OCC(F)(F)F)Nc1ccccc1	-0.36%
Cn1c(N)c(C(=O)COC(=O)c2ccc3ccccc3c2)c(=O)n(C)c1=O	-3.76%
Cc1ccc(NC(=O)c2sc3nc(N)c(C#N)cc3c2N)cc1	10.3% (active)
NC(=O)C1CC(=O)N(c2ccc(OCC(=O)NCc3ccccc3)cc2)C1 (centres undefined)	-0.09%
O=C(Nc1ccc(-c2nnc(-c3ccccc3)o2)cc1)c1ccc(Br)o1	35.9% (active)
O=C(COC(=O)Cn1cnc2ccccc21)Nc1cccc2c1C(=O)c1ccccc1C2=O	-5.74%
CC1CN(/C=C/C(=O)C(F)(F)F)CC(C)O1 (centres undefined)	0.33%
Cc1ccccc1Nc1scc(-c2ccc(Br)cc2)[n+]1-c1ccccc1C	0.51%
CCN([C@H](CO)C(C)C)S(=O)(=O)c1ccccc1Br	-1.23%
Cc1ccc(CNC(=O)CCNS(=O)(=O)c2cccc3nonc23)cc1	17.3% (active)
CC(Oc1ccc(Cl)cc1Cl)C(=O)/C=C/N(C)C (centres undefined)	-0.27%
COc1cccc(CNC(=O)c2nnn(CC(=O)Nc3cc(C)ccc3C)c2N)c1	11.9% (active)
CCOCCCNC(=O)Cc1cc(=O)[nH]c(=O)[nH]1	-1.66%

Compound	Tm shift relative to glycine control
O=C(Nc1ccc2c(c1)CCC2)c1cccc(S(=O)(=O)Nc2ccccc2Cl)c1	14.9% (active)
CC(C)c1ccc(NC(=S)NNc2ccc(Cl)c(C(=O)O)c2)cc1	-0.77%
CCOC(=O)CNC(=O)CSc1nnc(COc2ccc(Cl)cc2)n1CC	-0.34%
Cc1ccc2c(c1)C(O)(CC(=O)c1cccnc1)C(=O)N2 (centres undefined)	-0.39%
CCCCN(C(=O)c1nn(C)c(=O)c2ccccc12)c1c(N)n(CCC)c(=O)[nH]c1=O	0.36%
CCOc1ccc(Cn2nnc(C(=O)Nc3ccc(OC)cc3OC)c2N)cc1	2.21%
COCc1nnc(NC(=O)c2ccc3c(c2)OCO3)s1	-0.5%
COc1ccc(NC(=O)C2=CC(c3ccc(OC)c(OC)c3)=NS(=O)(=O)N2C)cc1	-11.9%
COc1ccc(-n2cnnc2SCC(=O)Nc2cccc([N+](=O)[O-])c2)cc1	-0.86%
O=C(Nc1cccc(S(=O)(=O)NC2=NCCC2)c1)c1ccc(F)cc1F	0.09%
CCCc1cc(-c2nc(-c3ccc(C)cc3)cs2)ccn1	-8.16%
NS(=O)(=O)c1ccc(N=Nc2c(O)[nH]c3ccc(Br)cc23)cc1	23.4% (active)
CCOC(=O)c1sc(NC(=O)c2sc(C)nc2C)nc1C	3.53%
CC1CCCC(NC(=O)CSc2nccn2C)C1C (centres undefined)	3.2%
CC1(C)C/C(=C(/C#N)C(N)=O)CCO1	1.51%
Cc1ccc(NC(=O)CSCC(=O)Nc2sccc2C#N)cc1	-2.55%
CC1(c2ccccc2)NC(=O)N(CC(=O)Nc2cc(Cl)ccc2N2CCOCC2)C1=O (centres undefined)	0.96%
CCOc1ccc(N/C(N)=N/c2nc(C)c(C)c(=O)[nH]2)cc1	2.12%
CC(C)CCNC(=O)CN(C(=O)Cn1nnc(-c2ccc(F)cc2)n1)C1CCCC1	-0.75%
